# Compound activity: PubChem BioAssay, National Center for Advancing Translational Sciences (NCATS)
# 12-LOX inh = Primary qHTS assay for inhibitors of human arachidonate 12S-lipoxygenase (ALOX12): Round 2; Polyunsaturated fatty acid lipoxygenase ALOX12 (Homo sapiens), P18054; purified 12hLO, xylenol orange hydroperoxide absorbance; Potency, µM (titrated, usually from 108 µM), for inactives: at the top dose activity change, negative = inhibition, usual class: inhibitors; 580,000 tested, 1.1% active; also: % is scaled to controls: 0 for no effect and ±100 for the full control effect
#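 Purified human 12hLO at 150 nM in 25 mM Hepes, 0.01% Triton X-100, pH 7.0, preincubated 15 min at room temperature with compound. Reaction started with 40 uM arachidonic acid, 30 min at room temperature. Hydroperoxide measured by Fe-xylenol orange, 573/405 nm absorbance ratio.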
# Sfp inh = qHTS Assay for Inhibitors of Bacillus subtilis Sfp phosphopantetheinyl transferase (PPTase); Biochemical Sfp PPTase activity, qHTS; Potency, µM, for the others: largest response in the series, negative = inhibition, hits mostly inhibitors; 310,000 tested, 3.5% active; AID 1490, 2009;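 also: the enzyme is Sfp with the accession as filed and its product quenches rhodamine fluorescence; 0% = enzyme reaction without inhibitor and -100% = no enzyme wells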
#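 Buffer: 50 mM Hepes-Na pH 7.6, 10 mM MgCl2, 0.01% Nonidet P-40, 0.01% BSA. Enzyme 15 nM, pre-exposed to compound 15 min; substrates then added and fluorescence change tracked over 30 min.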
# G9a inh = qHTS Assay for Inhibitors of Histone Lysine Methyltransferase G9a. Histone-lysine N-methyltransferase EHMT2 (Homo sapiens), Q96KQ7. G9a H3K9 monomethylation, AlphaScreen, 2 h. AID 504332, 2011. 350,000 tested, 8.8% active. Potency, µM (series often up to 102 µM), for inactives: at the highest dose activity, negative = inhibition, usual class: inhibitors; also: % is scaled to controls: 0 for no effect and ±100 for the full control effect; nearly all actives have a fitted effect of over 75% in size
#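 Readings reflect AlphaScreen signal from monomethyl-H3K9 antibody detection. HMT at 20 nM; substrate b-H3K9 500 nM; cofactor SAM 20 uM; 2 h RT reaction; compounds tested as titrations in qHTS with 15 min preincubation.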
# BAZ2B inh = qHTS Assay for Inhibitors of BAZ2B. Bromodomain adjacent to zinc finger domain protein 2B (Homo sapiens), Q9UIF8. AlphaScreen BAZ2B-H3K14Ac peptide displacement. Potency, µM (highest dose often 114 µM), inactives show at the highest dose activity change, negative = inhibition, most hits filed as inhibitors. 360,000 tested, 4.4% active. AID 504333, 2011; also: % is scaled to controls: 0 for no effect and ±100 for the full control effect; nearly all actives have a fitted effect of over 60% in size
#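 BAZ2B (50 nM) with biotin-H3(5-23)K14Ac peptide (50 nM) in PBS pH 7.4, 0.01% Tween-20, preformed 30 min, then compound 30 min at room temperature; top concentration 110uM. AlphaScreen streptavidin donor/nickel chelate acceptor beads (10 ug/mL final), 20 min dark, signal read.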
# HP1b chromo inh = HTS for Inhibitors of HP1-beta Chromodomain Interactions with Methylated Histone Tails; 390,000 tested, 0.56% active; AID 540317, 2011; Chromobox protein homolog 1 (Homo sapiens), P83916; AlphaScreen HP1-beta / biotin-H3K9me3 peptide binding; Potency, µM (highest dose often 114 µM), without a hit: top-dose activity change, negative = inhibition, most hits filed as inhibitors; also: nearly all actives have a fitted effect of over 70% in size
#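 HP1-beta protein (50 nM final) preincubated 30 min at room temperature with biotinylated H3(1-18)K9me3 peptide (50 nM) in PBS pH 7.4, 0.01% Tween-20, then compound added for 30 min. AlphaScreen streptavidin donor/nickel chelate acceptor beads (10 ug/mL final), 30 min dark, luminescence read.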
# JMJD2A Tudor inh = qHTS Assay for Inhibitors of JMJD2A-Tudor Domain; AlphaScreen JMJD2A-Tudor / H3K4me3 peptide binding; Potency, µM (doses to about 114 µM), inactives show top-dose activity change, negative = inhibition, actives largely listed as inhibitors; 390,000 tested, 4.4% active; AID 504339, 2011; also: % is scaled to controls: 0 for no effect and ±100 for the full control effect; nearly all actives have a fitted effect of over 50% in size
# * marks the source's active call; other numbers are inactive results; ? = inconclusive; nt = no result given; [ ] = remark or other dose. An excerpt weighted towards active compounds, which were near 8.7% of everything screened. Calls follow the shape of the dose curve; as a rule, active = well fitted curve in the direction sought with a large enough effect; inconclusive = small, poorly fitted or top-dose-only effect, or another doubt; inactive = no such curve, though single readings can be large; an effect the other way counts as inactive or inconclusive. Potency is read from the fitted curve at half-maximal effect.
SMILES,12-LOX inh,Sfp inh,G9a inh,BAZ2B inh,HP1b chromo inh,JMJD2A Tudor inh
Cc1ccc(-n2nc3c(=O)n(CC(=O)NCCc4ccc(Cl)cc4)nc(C)c3c2C)cc1,-3%,-30%,?,79µM*,12%[57 µM],-34%
Oc1c(C(c2ccccn2)N2CCCCC2)cc(Cl)c2cccnc12 (stereo unspecified),?,5%,7.1µM*,7.9µM*,?,22µM*
Cc1cc(C)nc(NS(=O)(=O)c2ccc(NC(=O)c3ccc(S(=O)(=O)N4CC(C)OC(C)C4)cc3)cc2)n1 (stereo unspecified),-6%,-6%,8.9µM*,4%,22%,-12%
S=C(NCCc1ccccc1)N/N=C/c1ccc(Cl)cc1,?,16%,19%,-21%,31%,-8%
C/C(Cn1cnc([N+](=O)[O-])n1)=N\NC(=O)c1ccc(F)cc1,?,10%,20µM*,-2%,37%,-16%
SC1CCCC1,1%[176 µM],nt,nt,nt,nt,nt
CCSc1ccc(C(=O)NCC(=O)O)cc1,0%,2%,nt,0%,14%,-5%
O=C(NNS(=O)(=O)c1ccccc1[N+](=O)[O-])c1ccc(O)cc1,?,7%,?,50µM*,?,5.6µM*
Cc1nnc(N2C(=O)C(O)=C(C(=O)c3ccco3)C2c2cccc([N+](=O)[O-])c2)s1 (stereo unspecified),?,13%,21%,-12%,29%,-28%
Cc1nn(-c2ccccc2)cc1C(=O)N1CCC(C(C)C(=O)NCc2ccc3c(c2)OCO3)CC1 (stereo unspecified),-3%,nt,nt,nt,nt,nt
O=C(CCC1CCCC1)NC1CCN(c2cn[nH]c(=O)c2)CC1,16%,nt,nt,nt,nt,nt
COc1cc(OC)c(OC)cc1CN1CCc2nc(N3CCN(c4ncccn4)CC3)ncc2C1,?,nt,-6%[12.7 µM],?,0%,?
O=C(NCCCN1CCOCC1)c1ccc(/C=C2\Oc3ccccc3N(Cc3ccccc3F)C2=O)cc1,-28%,-18%,0%,5%,27%,-4%
CCC(=O)Nc1ccc2oc(-c3cccc(OC)c3)nc2c1,-5%,nt,nt,nt,nt,nt
CCn1ccc(C(=O)N2CCOc3ccc(CCC(N)=O)cc3C2)n1,21%,nt,nt,nt,nt,nt
Cn1c(-c2cccc3ccccc23)n[nH]c1=S,-16%,-4%,5µM*,-5%,20%,20µM*
COc1ccc(S(=O)(=O)NNc2nc(C)cc(C)n2)cc1[N+](=O)[O-],nt,50µM*,nt,-9%,7%,-14%
CCN(CC)C(=O)C(C)[C@@H]1CC[C@@]2(C)CC[C@H](NC(=O)c3ccccc3)[C@@H](C)[C@@H]2[C@H]1O (stereo partly specified),1%[176 µM],nt,nt,nt,nt,nt
O=C(COc1cccc(F)c1)N1c2ccccc2Sc2ccccc21,nt,-9%,7%[59 µM],-2%,?,56µM*
COC(CNC(=O)c1ccc(N2CCc3ccccc32)c([N+](=O)[O-])c1)OC,?,?,45µM*,40µM*,?,?
Cc1cc(C)nc(N/N=C/c2sccc2C)n1,12%,7%,1%,-7%,1%,13µM*
Cc1cc(N2CCN(C)CC2)nc2ccc(NC(=S)N3CCCCC3)cc12,-2%,-21%,25µM*,?,9%,-32%
CCCCS(=O)(=O)CC(O)CSc1nc(-c2ccc(C)cc2)cc(-c2ccccc2)c1C#N (stereo unspecified),-24%,nt,7.9µM*,-2%,-8%,-25%
CCc1nc(-c2c(-c3ccccc3)ncn2CCc2ccncc2)c(C)[nH]1,68%,nt,nt,nt,nt,nt
CCN(CC)c1cccc(OC2=NS(=O)(=O)c3ccccc32)c1,?,-4%,16µM*,56µM*,-21%,63µM*
CCC1CN(C(=O)c2cnn(-c3ccccc3F)c2C(F)(F)F)CCO1 (stereo unspecified),-36%,nt,nt,nt,nt,nt
